# Source: PubChem BioAssay AID2320 (National Center for Advancing Translational Sciences (NCATS), 2010)
# Results filed as inconclusive are left out. A call without a number means that no potency is given here. The source made the active and inactive calls. Calls follow the shape of the full dose curve.
# Experiment: A qHTS for Small Molecule Inhibitors of Shiga Toxin (Confirmatory); also: nearly all actives have a fitted effect of over 75% in size
# Conditions: Cell-based Shiga toxin protection reporter assay; series mostly up to 38.3 µM
# Potency is read from the fitted curve at half-maximal effect.
row,Compound,Potency
1,C=CCn1c(=S)[nH]c2cc(-c3ccccc3)sc2c1=O,0.0113 µM (active)
2,O=C(NCCCO)/C(=C\c1ccco1)NC(=O)c1ccco1,inactive
3,Fc1ccccc1N=C1Nc2cccc3cccc1c23,inactive
4,COCCCNC(=O)NC(=O)c1ccccc1,inactive
5,Cc1sc(NC(=O)CCCC(=O)O)c(C(N)=O)c1-c1ccccc1,11.3 µM (active)
6,Cc1noc(/C=C/c2ccco2)c1S(=O)(=O)N1CCC(C(=O)N(C)Cc2ccccc2)CC1,22.5 µM (active)
7,Cc1cc(NC(=O)CSc2nc3ccsc3c(=O)n2Cc2ccccn2)n[nH]1,25.2 µM (active)
8,COc1cccc(OC)c1OCCCOc1ccc(C)cc1Br,inactive
9,CCCc1cc(=O)oc2cc(C)cc(OCC(=O)NCc3ccccn3)c12,inactive
10,Cc1ccc2c(c1)N(CC(=O)N1CCCC1)C(=O)CO2,inactive
11,COc1ccccc1NC(=O)Nc1cc(F)ccc1F,20 µM (active)
12,COc1ccccc1CNc1nc2ccccc2n1CCN1CCCCC1,inactive
13,CN(C)S(=O)(=O)c1ccc(C(=O)Nc2ccc(CN3CCCC3)cc2)cc1,0.0283 µM (active)
14,O=C(NCCC1=CCCCC1)C1CCN(S(=O)(=O)c2cccc3cccnc23)CC1,inactive
15,Cc1cc(C)n(-c2nc(SCCN(C)C)c3c4c(sc3n2)COC(C)(C)C4)n1,inactive
16,Cc1noc(C)c1S(=O)(=O)Nc1cccc(CO)c1,inactive
17,CCOc1cc(S(=O)(=O)N2CCN(Cc3ccccc3)CC2)ccc1Br,inactive
18,O=C(Sc1cccc2cccnc12)c1ccccc1Br,8.95 µM (active)
19,Cc1cc(N/C=C\c2nnnn2-c2ccccc2)no1,22.5 µM (active)

row,Compound,Potency
1,CC(=O)c1ccc(NC(=O)C(C)Sc2nnc(C3CCCCC3)o2)cc1 (stereo not drawn),inactive
2,COc1ccc(CNCC(=O)Nc2sccc2C#N)cc1,20 µM (active)
3,O=C(CSc1nnc(-c2ccccn2)o1)Nc1ccccc1C(F)(F)F,8.95 µM (active)
4,Cn1c(=O)c2ncn(CC(=O)NCCOc3ccccc3)c2n(C)c1=O,inactive
5,Cc1cc(C(=O)COC(=O)c2cccn2C)c(C)n1Cc1ccco1,0.252 µM (active)
6,CN1CCN(C(=O)CN(C)S(=O)(=O)c2ccc(F)cc2)CC1,inactive
7,Cc1ccc([N+](=O)[O-])cc1NC(=O)CSc1nncn1-c1ccccn1,inactive
8,O=C(/C=C/C#Cc1cccc(NS(=O)(=O)c2ccccc2)c1)NO,11.3 µM (active)
9,Cc1nnc(NC(=O)C2COc3ccccc3O2)s1 (stereo not drawn),14.2 µM (active)
10,CCCCc1ccc(NS(=O)(=O)N(C)C)cc1,inactive
11,COc1ccccc1NC(=O)CSc1nnc(CC(=O)Nc2ccccc2F)n1C,inactive
12,COc1ccccc1N(CCC#N)C(=O)CSc1nc(-c2ccccc2)cn1N,inactive
13,CCCNC(=O)c1ccc2snnc2c1,inactive
14,O=C(O)c1ccn(Cn2cnc3ccccc32)n1,inactive
15,COc1ccc(N2CCN(Cc3csc(C)c3-c3ccc(C)cc3)CC2)cc1,inactive
16,COc1ccc(NC(=O)c2cccnc2Nc2ccc(OC)cc2)cc1,inactive
17,O=C(Nc1nnc(S(=O)(=O)N2CCOCC2)s1)c1cccc(Br)c1,20 µM (active)
18,Cc1oncc1-c1csc(-c2ccccc2Cl)n1,7.98 µM (active)
19,COc1ccc(CNC(=O)C(OC(=O)c2ccco2)c2ccccc2F)cc1 (stereo not drawn),inactive
